# Screening data from PubChem BioAssay.
# Hits are enriched below; roughly 2.1% of the tested compounds scored in any of these assays.
# aSyn rescue – rescues yeast growth from alpha-synuclein toxicity; AID 652106; hit rate 0.14% among 370,000; Yeast expressing alpha-synuclein, growth rescue, BacTiter-Glo, 24 h; Potency, µM (doses to about 46.1 µM), for the others: top-dose growth rescue (activation), most hits filed as activators; further: % of control where 0% means no effect; nearly all actives have a fitted effect of over 65% in size
#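 Screening used galactose-induced yeast with toxic alpha-synuclein levels, exposed to compound for 24 hr at 30 deg C. Cell growth, read with BacTiter-Glo luminescence, gave the measured signal.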
# TDP-43 yeast inh – rescues yeast growth from TDP-43 toxicity | TDP-43 expressing yeast growth rescue, BacTiter-Glo, 24 h | Potency, µM (titrated, usually from 46.1 µM), for inactives: top-dose growth rescue (activation), actives largely listed as activators | hit rate 1.8% among 410,000 | AID 652104; further: % of control where 0% means no effect; nearly all actives have a fitted effect of over 50% in size
#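 Readout is BacTiter-Glo luminescence of cell growth, so inhibitors register as activators. TDP-43-expressing yeast at OD600=0.02 in galactose medium, after raffinose pregrowth to mid-log, were incubated with compound for 24 hr at 30 deg C.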
# Abeta yeast res – A-beta toxicity reversal in yeast; yeast expressing A-beta42, growth rescue, OD600, 48 h; response scale: 0% DMSO, 100% iron-clioquinol control; Potency, µM (titrated, usually from 46.1 µM), usual class: activators; hit rate 0.063% among 410,000; further: nearly all actives have a fitted effect of over 55% in size
#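 Yeast growth medium received pinned compounds, then yeast cells expressing toxic A-beta were added; plates incubated at 30 C for 48 hr. Growth read as absorbance at 600 nm, normalized to DMSO and equimolar FeCl3 plus clioquinol controls.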
# FUS suppressor – suppressors of FUS proteinopathy in yeast; S. cerevisiae FUS-expressing, growth rescue, OD600, 24 h; Potency, µM (highest dose often 76.6 µM), actives largely listed as activators; hit rate 0.24% among 390,000; AID 1347120;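 further: plate controls were DMSO vehicle for no effect and reference control for full effect; nearly all actives have a fitted effect of over 55% in size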
#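 Steps: raffinose overnight preculture; dilution to OD 0.005 in 2% galactose minimal medium; compound addition (concentration series); 24hr at 30C, 99% humidity; absorbance read at 600 nm.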
# * = called active by the depositor; i = inactive; ? = inconclusive; · = no result shown; ! = a repeat was not active; [ ] = dose if it differs, or a comment. The call rests on the fitted dose curve; in most records, active means well fitted curve in the direction sought with a large enough effect; inconclusive means small, poorly fitted or top-dose-only effect, or another doubt; inactive means no such curve, though single readings can be large; an effect the other way counts as inactive or inconclusive. Potency means the concentration at half of the fitted maximal effect.
SMILES,aSyn rescue,TDP-43 yeast inh,Abeta yeast res,FUS suppressor
Cn1nc(C(C)(C)C)cc1NC(=O)C1(C)CCN1C(=O)C1(c2ccccc2)CCCC1 (configuration not stated),14.1%,35.5µM*,i,i
O=[N+]([O-])c1ccc(N2CCCC2)cc1N1CCCC1,1.6%,15.8µM*,i,i
CN(Cc1ccccc1)S(=O)(=O)c1cccc(C(=O)OCc2ccc(Oc3ccccc3)cc2)c1,·,·,·,i
CCC(C)(C)c1ccc(Oc2cccc(C(=O)O)c2)cc1,0.891µM*,-28.5%,i,i
CCC(NC(=O)Cn1c(-c2ccccc2)cc(C(C)=O)c1C)c1ccccc1 (configuration not stated),·,·,·,i
N#Cc1ccc(C(=O)Nc2nc(SCc3ccc(Cl)cc3)n[nH]2)cc1,0.3%,0.1%,i,i
O=C1NC(c2cccc3ccccc23)Nc2ccc(Cl)cc21 (configuration not stated),1.2%,11.2µM*,i,·
CN(CC#Cc1ccccc1)C(N)=NC(=O)/C=C/c1cccc(C(F)(F)F)c1,·,·,·,i
COc1cccc(/C=C2\CC3(OC(=O)c4ccco4)CCCN2C3)c1 (configuration not stated),·,·,·,i
Cc1oc(-c2ccc(Cl)cc2)nc1CS(=O)CC(=O)N1CCN(c2cccc(C(F)(F)F)c2)CC1 (configuration not stated),·,6.7%,i,i
C=CCS(=O)(=O)c1nc2ccccc2s1,-0.5%,22.4µM*,i[9.22 µM],i
COc1ccc(OC)c(CCNC(=O)c2c(C)oc3ncn(CC(C)C)c(=O)c23)c1,·,25.1µM*,i,?
Oc1ccccc1-c1nc(NCC2CCCO2)c2ccccc2n1 (configuration not stated),-8.9%,11.2µM*,i,i
Fc1cccc(Cl)c1CSc1nnc(-c2ccncc2)o1,-8.5%,12.6µM*,i,i
COc1cccc(C(O)c2nc(-c3cccc(F)c3)cs2)c1 (configuration not stated),16.5%,22.4µM*,i,i
Cc1oc2ccc(O)c(CN(C)Cc3ccccc3)c2c1C(=O)Nc1cccc(Cl)c1C,·,2.4%,i,i
Cc1ccc(Cc2c(-c3ccccc3)nc3c4ccccc4ccn23)cc1,0.6%,14.1µM*,i,?
Cc1ccc(C)n1-c1ccc(-c2ccnc(N)n2)cc1,10.7%,31.6µM*,i,i
COc1cccc(-c2sc3ccc(OC)cc3c2C#CC(C)(C)O)c1,-21.5%,17.8µM*,i,?
Nc1cccc(/C=C2\C=Cc3ccccc32)c1,3.0%,·,·,·
COc1ccc(CC(=O)Nc2ccc3nc(Nc4cccc(Cl)c4)cc(C)c3c2)cc1,·,?,i,?
CCOC(=O)[C@@]12CCCC3=C1N(CCC3)C(=O)[C@H]2CC(=O)N1CCCC1,·,·,·,i
COc1cc2c(cc1OC)CN(C(=O)c1ccco1)CC2,0.4%,-9.1%,i,?
CC(C)(N[C@@H](Cc1c[nH]c2ccccc12)C(=O)NCCCc1ccccc1)C(=O)NCc1ccccc1,·,·,·,i
Fc1ccc(N2CCN(c3ncnc4c3nc3n4CCCC3)CC2)cc1,·,-2.5%,i,i
SMILES,aSyn rescue,TDP-43 yeast inh,Abeta yeast res,FUS suppressor
O=C(COc1ccc(F)cc1Cl)Nc1cccc(S(=O)(=O)N2CCCC2)c1,-2.0%,35.5µM*,i,i
CCOc1ccc(NC(=O)CSc2cn(CC(=O)N3CCOCC3)c3ccccc23)cc1,·,19.1%,i,i
COc1ccccc1NC(=O)c1ccc(-c2ccc(Br)cc2)o1,-2.6%,19.3%,i,i
O=C1/C(=C/c2cccc([N+](=O)[O-])c2)CCc2ccccc21,4.6%,22.4µM*,i,·
COc1cccc(-c2nnc(SCc3cccnc3)o2)c1,21.2%,12.6µM*,i,i
O=C(c1cc(-c2ccccc2)nc2ccccc12)N1CCN(c2ccccc2O)CC1,-12.4%,?,i,?
CCc1noc(C)c1C(=O)N1CCN(CC(=O)OC)CC1,·,·,·,i
C#CCSc1nnc(CSc2nc3ccccc3s2)n1-c1ccccc1,-12.1%,22.4µM*,i,i
Oc1ccccc1NCC(O)Cn1ccc2ccccc21 (configuration not stated),0.2%,0.1%,i,?
COc1cc2nc(N3CCCCC3)nc(NC3CC3)c2cc1OC,-2.7%,·,·,·
